Hits are enriched below; roughly 7.6% of the tested compounds scored in any of these assays.
SW480 rerep – induces DNA re-replication in SW480 colon adenocarcinoma cells; SW480 DNA re-replication, Hoechst DNA content imaging, 48 h; Potency, µM (doses to about 46.1 µM), for inactives: at the highest dose re-replication activation, actives largely listed as activators; actives 1.8% (n = 340,000); AID 624297; note: potency is the fitted concentration of half-maximal effect; % of control where 0% means no effect; nearly all actives have a fitted effect of over 55% in size
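Image-based DNA-content assay: after two days of treatment, nuclei were labelled with the DNA dye Hoechst and imaged, and hits were compounds raising the count of nuclei showing high fluorescence intensity.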
KB-3-1 tox – kills parental KB-3-1 adenocarcinoma cells. KB-3-1 viability, CellTiter-Glo ATP luminescence, 72 h. Potency, µM (doses to about 46.1 µM), actives largely listed as cytotoxic. actives 1.4% (n = 400,000). AID 1347075; note: potency is the fitted concentration of half-maximal effect; % is set by controls: 0 for no effect and ±100 for the full control effect; nearly all actives have a fitted effect of over 60% in size
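Screening of KB-3-1 cells (DMEM, 10% FBS, phenol-red free) ran from lowest to highest compound concentration; after 72 h at 37 °C viability was read luminescently and curves fitted.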
MCF10A rereplic – inducers of DNA re-replication in MCF 10A breast cells; MCF 10A DNA re-replication, Hoechst nuclear intensity, 48 h; Potency, µM (series often up to 46.1 µM), inactives show top-dose activity, positive = re-replication, most hits filed as activators; actives 2.9% (n = 350,000); note: potency is the fitted concentration of half-maximal effect; % of control where 0% means no effect; nearly all actives have a fitted effect of over 50% in size
KCNH2 3.1 block – inhibitors of human KCNH2 3.1 potassium channel isoform; U2OS KCNH2 3.1, thallium flux FluxOr; stronger effect = lower value; activity change, % (tested at about 1.8 µM); actives 0.95% (n = 340,000); AID 720553;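 active = maximum activity change below -70%; inconclusive = maximum activity change from -70% to -50%; inactive = maximum activity change above -50%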;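 note: thallium influx rate constant from kinetic fluorescence after stimulation buffer; % is set by controls: 0 for no effect and ±100 for the full control effect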
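Steps: virus added to U2OS suspension (4 h, RT, dark); medium with 10% FBS added, cells plated, 37 C overnight; FluxOr/Red40 loading buffer 45 min RT; stimulation buffer, 2 min kinetic read; rate constant normalized.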
KCNH2 WT inh – blocks the wildtype human KCNH2 potassium channel | Q12809 | U2OS, BacMam KCNH2, thallium flux FluxOr; stronger effect = lower value | activity change, % at 1.84 µM | actives 0.37% (n = 340,000);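 active = maximum activity change below -70%; inconclusive = maximum activity change between -70% and -50%; inactive = maximum activity change above -50%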; note: % is set by controls: 0 for no effect and ±100 for the full control effect
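U2OS cells were transduced with wild-type KCNH2 virus (2.03 x 10^8 / mL) for 4 h at room temperature, then cultured overnight at 37 C. Thallium flux was read with FluxOr dye. Rate constants were normalized to DMSO controls.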
KB-V1 MDR tox – kills drug-selected multidrug resistant KB-V1 cells; Potency, µM (top dose mostly 46.1 µM), actives largely listed as cytotoxic; actives 3.4% (n = 400,000); KB-V1 MDR cells viability, CellTiter-Glo, 72 h; note: potency is the fitted concentration of half-maximal effect; % is set by controls: 0 for no effect and ±100 for the full control effect; nearly all actives have a fitted effect of over 60% in size
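qHTS viability screen in drug-selected KB-V1 MDR cells: 72 h compound treatment at 37 degrees C, ATP luminescence end point.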
Active calls of the source: *. Unless noted, calls come from the whole dose curve; as a rule, active = well fitted curve in the direction sought with a large enough effect; inconclusive = small, poorly fitted or top-dose-only effect, or another doubt; inactive = no such curve, though single readings can be large; an effect the other way counts as inactive or inconclusive.

What do the screens show for `COc1ccc(S(=O)(=O)Nc2cc(Cl)ccc2OC)cc1`?
SW480 rerep: 2.91µM*; KB-3-1 tox: 3.66µM*; MCF10A rereplic: 3.26µM*; KCNH2 3.1 block: -0.7; KCNH2 WT inh: 1.9; KB-V1 MDR tox: 5.8µM*

How did Cc1[nH]n2c(=O)cc(C(C)(C)C)nc2c1-c1ccccc1 do in these assays?
SW480 rerep: inconclusive; KB-3-1 tox: 7.31µM*; MCF10A rereplic: inconclusive; KCNH2 3.1 block: 3.6; KCNH2 WT inh: 4.1; KB-V1 MDR tox: inconclusive

How did COc1ccccc1-c1cc(C(=O)Nc2cccnc2)no1 do in these assays?
SW480 rerep: 0.517µM*; KB-3-1 tox: 0.164µM*; MCF10A rereplic: inconclusive; KCNH2 3.1 block: -8.8; KCNH2 WT inh: -31.5; KB-V1 MDR tox: inconclusive

What do the screens show for `COC(=O)c1[nH]c2ccc(F)cc2c1NS(=O)(=O)c1ccc(OC)cc1`?
SW480 rerep: 4.61µM*; KB-3-1 tox: 2.59µM*; MCF10A rereplic: 7.31µM*; KCNH2 3.1 block: 10.0; KCNH2 WT inh: 1.5; KB-V1 MDR tox: 7.31µM*

Results for O=C(COc1ccccc1Cl)Nc1ccc(OCc2cc(=O)n3ccsc3n2)cc1 ?
KB-3-1 tox: inactive; KB-V1 MDR tox: inconclusive

Results for COc1cc(Cl)cc(C=O)c1OCC(=O)O ?
SW480 rerep: -20.0%; KB-3-1 tox: inactive; MCF10A rereplic: -22.0%; KCNH2 3.1 block: 4.8; KCNH2 WT inh: 6.5; KB-V1 MDR tox: inactive

Results for Cc1ccc(S(=O)(=O)Nc2nc(C)c(C)s2)cc1 ?
SW480 rerep: -18.5%; KB-3-1 tox: inactive; MCF10A rereplic: -49.7%; KCNH2 3.1 block: 10.8; KCNH2 WT inh: 18.3; KB-V1 MDR tox: inactive

Results for CC(=O)Nc1cccc(-c2ccnc3c2CC(C)(C(=O)NCc2ccc(N(C)C)cc2)O3)c1 (stereo not drawn) ?
KB-3-1 tox: 10.3µM*; KB-V1 MDR tox: inconclusive

What do the screens show for `CCCCCCCCCC[n+]1ccc(/C=C/c2c[nH]c3ccccc23)c2ccccc21`?
KB-3-1 tox: 8.2µM*; KB-V1 MDR tox: inconclusive

How did CC1=C(C#N)C(c2cccnc2)C2=C(N1)c1ccccc1C2=O (stereo not drawn) do in these assays?
SW480 rerep: -4.7%; KB-3-1 tox: inactive; MCF10A rereplic: 1.3%; KCNH2 3.1 block: -4.8; KCNH2 WT inh: 17.0; KB-V1 MDR tox: inactive

Results for COc1ccc(Nc2cc(C)nc(N3CCN(C(=O)c4ccc5c(c4)OCO5)CC3)n2)cc1 ?
SW480 rerep: -8.4%; KB-3-1 tox: inactive; MCF10A rereplic: -0.7%; KCNH2 3.1 block: -20.5; KCNH2 WT inh: -5.5; KB-V1 MDR tox: inactive

What do the screens show for `CC(C)COc1ccc(C(=O)Nc2sc3c(c2C(=O)O)CC(C)(C)OC3)cc1`?
SW480 rerep: -80.1%; KB-3-1 tox: 8.2µM*; MCF10A rereplic: inconclusive; KCNH2 3.1 block: -6.5; KCNH2 WT inh: -0.5; KB-V1 MDR tox: inactive

Results for CCSc1nnc(-c2ccc(Cl)cc2)c2ccccc12 ?
SW480 rerep: 0.0%; KB-3-1 tox: inactive; MCF10A rereplic: -0.9%; KCNH2 3.1 block: -5.1; KCNH2 WT inh: 0.4; KB-V1 MDR tox: inactive

What do the screens show for `CC1C(=O)CC(c2ccc([N+](=O)[O-])cc2)NC1c1ccc([N+](=O)[O-])cc1` (stereo not drawn)?
SW480 rerep: -0.9%; KB-3-1 tox: inactive; MCF10A rereplic: -6.0%; KCNH2 3.1 block: -70.9*; KCNH2 WT inh: -21.9; KB-V1 MDR tox: inactive

Results for O=C(COc1ccc(Cl)cc1)NNC(=O)c1ccc2c(=O)n3c(nc2c1)CCC3 ?
SW480 rerep: -11.4%; KB-3-1 tox: inactive; MCF10A rereplic: -1.1%; KCNH2 3.1 block: -2.3; KCNH2 WT inh: -3.4; KB-V1 MDR tox: inconclusive

Screens deposited in PubChem by National Center for Advancing Translational Sciences (NCATS).
